This is an account of results in ChEMBL document CHEMBL3988442, “University of Dundee, Small-Polar-MMV Screening Library” (2021).

Each structure is given as a SMILES string. The campaign covered roughly 48,000 compounds. About 13,000 (27%) showed an effect of 50% or more. This is one part of the list.

The subject of this test is Wolbachia pipientis. Briefly: Anti-Wolbachia Cell-Based Screen. The conditions noted are these: 5 µM. The class given is functional. Details: scale not given: in the data most compounds retested in dose-response had high values.
Consider `O=C(NCCNc1cnccn1)C1CCN(C(=O)N2CCCC2)CC1`, for which the “Percent Effect” value is given as 14.69%.
On to `CCC1=N[C@@]2(CC[C@@H]3CN(CC(=O)N(C)C)C[C@@H]32)C(=O)N1CC1CC1.O=C(O)C(F)(F)F`, for which the “Percent Effect” value was -4.089%.
Take `CCc1nnc(CN(C)Cc2nc(-c3ccccc3Cl)oc2C)o1`: the “Percent Effect” value is recorded as -2.214%.
As for `CC(O)(CCc1ccccc1)CNC(=O)c1ccc(F)cc1` (centres undefined), the “Percent Effect” value came to -3.449%.
The figure for `NCc1ccc(Oc2cccc(Cl)c2Cl)cc1` is -2.508%; for `CCCC(=O)NCCc1cc(N2CCN(C(C)=O)CC2)nc(C2CC2)n1` it is 96.87%; for `CC(C)N(C)Cc1nnc2n1CCCN(c1ncccn1)C2.O=C(O)C(F)(F)F` it is 99.37%.
Turning to `COCCCN1CC2(CCCN(CCn3cc(Cl)cn3)C2)CCC1=O` (centres undefined), the “Percent Effect” value was 116.7%.
With `CC(O)CN1CCN(Cc2cccc(C#N)c2)CC1` (centres undefined), the “Percent Effect” value is -5.978%.
`N#Cc1cccc(S(=O)(=O)NC2CCN(CC(F)(F)F)C2)c1` (centres undefined): the “Percent Effect” value is on record as 11.74%.
As for `N#CC1(C(=O)N2CCN(Cc3ccon3)CC2)CCC1`, the “Percent Effect” value was -11.71%.
With `COc1ccccc1Oc1ncccc1CNC(=O)C1COC(=O)N1` (centres undefined), the “Percent Effect” value is reported as 98.82%.
With `O=C(NCc1ccco1)[C@@]12CCO[C@@H]1CCN(Cc1nccs1)C2`, the “Percent Effect” value is -2.827%.
Regarding `Cc1ccnn1CCC(=O)N1C[C@H]2CC[C@@H]1CN(CC(=O)N(C)C)C2`, the “Percent Effect” value was -3.709%.
As to `O=C1CCC(C(=O)NCCOc2cccc(Cl)c2Cl)CN1` (centres undefined), the “Percent Effect” value is given as -0.2416%.
`Nc1c(N2CCCCC2)ncnc1N1CCOCC1`: the “Percent Effect” value amounted to 114.1%.
For `Cc1cc(C(=O)N[C@H](C)c2onc(-c3cccnc3)c2C(=O)O)c(C)o1.Cl`, the “Percent Effect” value is reported as -10.14%.
Take `Cn1nc(C#N)c2c1CN(C(=O)c1c[nH]cn1)CCC2`: the “Percent Effect” value is recorded as -11.9%.
As to `CS(=O)(=O)N1CC[C@]2(O)CCN(c3cc(C#N)ccn3)C[C@@H]2C1`, the “Percent Effect” value came to -2.197%.
The value for `COc1ccc(C(C(=O)O)N(C)CCN2CCCC2)c(C)c1` (centres undefined) was 0.7603%.
For the compound `CCOCc1ccccc1NC(=O)NC1CCN(C(=O)OCC)CC1`, the “Percent Effect” value was 14.37%.
With `CC(NC(=O)c1ccoc1)c1ccc2c(c1)CCC(=O)N2` (centres undefined), the “Percent Effect” value stood at 97.13%.
For `O=C(CCn1cc(Cl)cn1)Nc1ncccn1`, the “Percent Effect” value worked out at -3.476%.
The value for `CN(C)C(=O)N1CCCn2nc(CNC(=O)CCc3ccsc3)cc2C1` was -5.491%; that for `CC1CN(Cc2cccnc2)CCN1c1ccc2nncn2n1` (centres undefined) was 111.3%.
For the compound `CC(C)CC(O)C1CCN(Cc2ccc(N(C)C)nc2)CC1` (centres undefined), the “Percent Effect” value is recorded as 7.143%.
The value for `C[C@H]1CCCCN1CCCNc1nccc(-c2c[nH][nH]c2=O)n1` was 112%.
Take `CN(CCc1ccccc1)Cc1nc(Cc2cccc(F)c2)no1`: the “Percent Effect” value is on record as -15.79%.
Consider `c1ccc(C2CCCN2Cc2nnnn2C2CC2)cc1` (centres undefined), for which the “Percent Effect” value is reported as -9.931%.
Consider `CC(C)c1ccc(CCC(=O)N(C)C2CCN(C)C2=O)cc1` (centres undefined), for which the “Percent Effect” value is -1.182%.
With `Cc1ccc(F)c(NCC(C)(C)S(C)(=O)=O)c1`, the “Percent Effect” value came to -3.079%.
With `COc1cccc(CC2(C(=O)O)CCN(c3ccc(Cl)cn3)CC2)c1`, the “Percent Effect” value is listed as -33.64%.
The value for `O=C(C1CN(CC2CC2)CC12CCOCC2)N1CCCC1` (centres undefined) was -4.912%.
With `CC1(C)[C@H]2CC=C(CN3CCCn4nc(CCC(=O)O)cc4C3)[C@@H]1C2`, the “Percent Effect” value was 1.513%.
Consider `O=C(c1cnccn1)N1CCCC(Cn2cc(C3CC3)nn2)C1` (centres undefined), for which the “Percent Effect” value is given as -22.35%.
In the case of `Cc1cnc(N2C[C@@H]3[C@@H](C2)OCC(=O)N3CC(C)C)nc1.O=C(O)C(F)(F)F`, the “Percent Effect” value was -17.14%.
On to `CCCn1cnnc1CNC(=O)C1COc2ccc(OC)cc2C1` (centres undefined), for which the “Percent Effect” value is given as -4.97%.
In the case of `Cn1c(CN2CCOC(CNc3cccnn3)C2)nnc1C1CC1` (centres undefined), the “Percent Effect” value is listed as 105.6%.
Regarding `CN(Cc1ccccn1)C(=O)c1ccc2c(c1O)OC(C)(C)C2`, the “Percent Effect” value is -37.36%.
As to `Cc1noc(C)c1CN(C)C(=O)C1CCN(S(N)(=O)=O)CC1`, the “Percent Effect” value is -4.387%.
Consider `O=C1CC2(CCN(C(=O)c3ccccn3)CC2)Oc2c(Cl)cc(Cl)cc21`, for which the “Percent Effect” value was found to be 107.9%.
Regarding `CC(NCCNS(=O)(=O)c1cccc(Cl)c1)C1CCOCC1` (centres undefined), the “Percent Effect” value was -16.43%.
Consider `Fc1cccc2c1CCC2NCc1ccc(N2CCOCC2)cc1` (centres undefined), for which the “Percent Effect” value was 19.23%.
For the compound `c1ccc(OCCN2CCC(n3cncn3)CC2)cc1`, the “Percent Effect” value worked out at 93.12%.
As to `CN(Cc1ccco1)Cc1ccccc1CNC(=O)c1ccncc1`, the “Percent Effect” value turned out to be 21.51%.
As to `CCCn1cc(C(=O)NC(CC(=O)O)c2ccco2)c(C)n1` (centres undefined), the “Percent Effect” value is listed as -1.122%.
Turning to `Cn1cc(CNCC2(O)CCCCC2)c(-c2cccnc2)n1`, the “Percent Effect” value stood at 2.797%.
The figure for `Cc1ccc(NC2CCN(C(=O)CCNS(C)(=O)=O)CC2)nn1` is -0.08742%.
In the case of `CCN(Cc1ccccc1)C(=O)CN1CCCCC1Cn1cncn1` (centres undefined), the “Percent Effect” value was -8.051%.
The value for `CC(=O)N1CCCc2cc(Nc3nccn(C)c3=O)ccc21` was 8.205%.
The figure for `O=S(=O)(C1CC1)N1CCc2c(CN3CCOCC3)cncc2C1` is 82.99%; for `CCc1nnc(CN(C)c2nc(C(C)C)nc3c2cnn3C)o1` it is -14.59%; for `Nc1nc(CN2CCCC(Cn3cncn3)C2)nc2ccccc12` (centres undefined) it is -7.621%.
In the case of `Cc1noc(C2CN(S(=O)(=O)C3CC3)Cc3ccnn3C2)n1` (centres undefined), the “Percent Effect” value came to -3.92%.
With `O=C(O)C(F)(F)F.O=C(O)C(F)(F)F.O=C(O)C(F)(F)F.c1cncc(CN2CCC3(CC2)CC(c2cccnc2)CO3)c1` (centres undefined), the “Percent Effect” value came out at 108.2%.
As to `CN(C)CC(=O)N1CCC2(CC1)COCCN(Cc1ccncc1)C2`, the “Percent Effect” value worked out at -9.31%.
The figure for `Cc1cccc(CNc2cncc(-n3cccn3)n2)c1` is 4.61%; for `COC1COC2(CCN(C(=O)c3cnc(C)cn3)CC2)C1` (centres undefined) it is 14.55%.
For `Cc1n[nH]c(C)c1-c1cc(-c2cc[nH]c2)nc(N)c1C#N`, the “Percent Effect” value is listed as 123.5%.
The value for `N#CCSCCCN1CCN(C(=O)c2ccccc2F)CC1` was 105.1%.
For `CCc1nsc(N2CCN(C(=O)c3ccnc(N(C)C)c3)CC2)n1`, the “Percent Effect” value is recorded as -3.339%.
As to `CCCOC1CCCN(Cc2nc(-c3ccc(F)cc3F)oc2C)C1` (centres undefined), the “Percent Effect” value came out at 11.6%.
For the compound `CCN1CCCN(S(=O)(=O)c2cc3ccccc3o2)CC1`, the “Percent Effect” value is -2.661%.
For `COC(=O)c1ccc(S(=O)(=O)NCC(O)c2sccc2C)cc1` (centres undefined), the “Percent Effect” value is listed as 1.544%.
The figure for `CC(C)CC(CCO)CNC(=O)N1CCOC2(CCCC2)C1` (centres undefined) is 9.888%; for `CC(=O)N1CCC(N2CCN3C(=O)N(Cc4ccccn4)C[C@H]3C2)CC1` it is -4.667%; for `Cc1ccc(OCC(=O)N(C)Cc2ccc(F)cc2)cn1` it is -1.613%.
As to `O=C(NCC1CC1)c1cc2c(s1)CCN2C(=O)c1cccnc1`, the “Percent Effect” value worked out at 93.16%.
In the case of `CN(C)CCCNC(=O)c1ccc(Cl)cc1Cl`, the “Percent Effect” value is given as 119%.
The figure for `Cc1cccc(C(=O)N2CCSCC2)c1NC(=O)c1cccnc1` is -13.65%.
In the case of `CN(C)C(=O)c1cccc(CNc2ccc(C#N)cn2)c1`, the “Percent Effect” value is on record as 29.09%.
As to `Cc1cc(C)nc(NCCSc2cnn[nH]2)n1`, the “Percent Effect” value is recorded as 5.167%.
Take `CCC(C)(NCc1cccc(NC(C)=O)c1)c1nc(C)cs1` (centres undefined): the “Percent Effect” value was -6.571%.
As for `Cc1c2nnn(CC(=O)N(C)C)c(=O)c2nn1C`, the “Percent Effect” value was determined as 15.44%.
The value for `NCCCC(=O)N1CCC2(CC1)CN(C(=O)c1ccc(Cl)cc1)CCO2` was 114.9%; that for `Cn1cc(CN2CCn3cnc(COCC4CC4)c3C2)cn1.O=C(O)C(F)(F)F` was 8.69%.
For `N#CC1(C(=O)Nc2ccc(OC(F)F)cc2)CCCC1`, the “Percent Effect” value was -4.632%.
As for `CC(C(=O)NCc1cccc(N2CC=CC2)c1)n1cccn1` (centres undefined), the “Percent Effect” value was -4.465%.
Consider `CCCn1nnc(NCc2cc(Br)cc(Br)c2OC)n1`, for which the “Percent Effect” value is recorded as 116%.
For `CC(C)(O)c1cn(C2CCN(c3ncccc3Cl)CC2)nn1`, the “Percent Effect” value is listed as -4.75%.
Take `Cn1c(CN2CCCC2c2noc(C3CC3)n2)cc(=O)n(C)c1=O` (centres undefined): the “Percent Effect” value is given as -13.43%.
For the compound `CNS(=O)(=O)Cc1ccc(CNC(=O)Nc2cccnc2)cc1`, the “Percent Effect” value was -4.432%.
With `COCC(=O)NC[C@H]1CC[C@H](c2nnc(-c3ccncc3)o2)CC1`, the “Percent Effect” value is 130.9%.
Consider `Cc1[nH]ccc1C(=O)NC1CCC(N2C(=O)CCC2=O)CC1` (centres undefined), for which the “Percent Effect” value was -10.09%.
As to `NC(=O)C1(c2cnccn2)CCCN1Cc1cccc(Cl)c1` (centres undefined), the “Percent Effect” value turned out to be 110.7%.
`CCNc1nc(-c2cccnc2)c(-c2ccnc(NCCO)n2)s1`: the “Percent Effect” value is 103.5%.
Regarding `CCc1nc2n(n1)CC(Nc1nc(C)cc(N(C)C)n1)CC2` (centres undefined), the “Percent Effect” value amounted to 2.422%.
In the case of `N#Cc1ccc(F)c(CN2CCCC2Cn2cncn2)c1` (centres undefined), the “Percent Effect” value was 0.2616%.
For `CCn1cc(C(=O)N(C)Cc2c(F)cccc2Cl)cn1`, the “Percent Effect” value is listed as 10.91%.
For `F[C@@H]1CN(CC2CC2)C[C@@H]1OCc1nc2ncccc2[nH]1`, the “Percent Effect” value is on record as -13.13%.
The figure for `COCCNc1ncc(-c2cc(C)no2)c(-c2ccco2)n1` is 96.17%.
`Cc1ccnn1CCN1CCCC2(CCC(=O)N(C3CCCC3)C2)C1` (centres undefined): the “Percent Effect” value was 107.9%.
The value for `Cc1cc(S(=O)(=O)NCC2CNCCOC2)c(C)cc1Cl` (centres undefined) was -6.904%.
The figure for `CCNC(=O)CS(=O)(=O)NC1CCC(C)CC1` (centres undefined) is 91.13%; for `CN1CCc2onc(CNc3ncccn3)c2C1.O=C(O)C(F)(F)F.O=C(O)C(F)(F)F` it is -12.85%; for `COc1cccc(CCN2C[C@H]3CCNCC[C@H]3S2(=O)=O)c1.O=C(O)C(F)(F)F` it is 12.24%.
Regarding `COc1c(C2CCCN2Cc2nnc(C3CC3)o2)c(C)nn1C` (centres undefined), the “Percent Effect” value was -22.17%.
The value for `CC(C)N1CCc2c(CNC(=O)c3nccn3C)cncc2C1.Cl.Cl.Cl` was 1.546%; that for `CC(=O)N1CCN([C@@H]2CC[C@@H](NC(=O)c3cc(C)cs3)[C@H]2O)CC1` was 116.4%.
